Experimental data taken from the supplement of paper PMC3334620.
Whole data set: some 33,000 sequences, median “E-score (-0.5 to 0.5)” near -0.056, cut for the highest 2% near 0.38. This is one part of a sample in which the highest values are shown more often than they occur.

The sequences below were run against Stb4 (UniProt P50104) (assay: PBM E-score (8-mer binding enrichment) (E-score (-0.5 to 0.5)); higher = stronger / more preferred TF binding). Conditions: protein concentration: 200 nM; construct: GST-DNA-binding domain.
Chain of UniProt P50104 (P50104 whole entry, the tested form may be a part): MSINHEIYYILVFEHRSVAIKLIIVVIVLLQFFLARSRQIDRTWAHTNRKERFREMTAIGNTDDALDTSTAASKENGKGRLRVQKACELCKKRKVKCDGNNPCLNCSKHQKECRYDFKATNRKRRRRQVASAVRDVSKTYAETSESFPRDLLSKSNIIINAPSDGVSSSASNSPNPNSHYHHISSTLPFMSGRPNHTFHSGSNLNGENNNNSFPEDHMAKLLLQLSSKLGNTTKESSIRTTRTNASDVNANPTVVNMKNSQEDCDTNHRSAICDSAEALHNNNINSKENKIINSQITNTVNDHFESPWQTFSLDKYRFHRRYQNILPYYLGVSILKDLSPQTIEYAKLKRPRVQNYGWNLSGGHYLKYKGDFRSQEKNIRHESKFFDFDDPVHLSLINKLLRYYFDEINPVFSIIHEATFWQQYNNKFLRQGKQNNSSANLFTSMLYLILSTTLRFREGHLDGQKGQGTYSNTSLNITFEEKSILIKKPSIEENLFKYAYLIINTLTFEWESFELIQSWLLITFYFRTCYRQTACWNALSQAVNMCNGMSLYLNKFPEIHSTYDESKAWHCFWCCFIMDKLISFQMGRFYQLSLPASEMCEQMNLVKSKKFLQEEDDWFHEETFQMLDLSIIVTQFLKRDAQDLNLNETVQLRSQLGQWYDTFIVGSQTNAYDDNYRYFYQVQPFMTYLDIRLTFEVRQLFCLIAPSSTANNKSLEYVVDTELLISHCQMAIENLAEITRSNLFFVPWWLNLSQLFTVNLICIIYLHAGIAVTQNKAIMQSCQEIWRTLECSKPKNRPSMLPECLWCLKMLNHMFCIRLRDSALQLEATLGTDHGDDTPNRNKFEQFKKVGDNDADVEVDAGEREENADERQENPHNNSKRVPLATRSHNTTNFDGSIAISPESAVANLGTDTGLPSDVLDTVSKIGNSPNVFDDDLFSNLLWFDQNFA
Outline: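 Full-length yeast transcription factors or their DNA-binding domains, GST-tagged and expressed with PURExpress, were applied at about 100-200 nM to universal all-10-mer Agilent arrays. These arrays had been made double-stranded by primer extension on fresh or once-stripped slides. Detection used fluorescent anti-GST, normalisation used masliner, and E-scores for ungapped eight-base words pooled with reverse complements came from the Universal PBM Analysis Suite.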
With AAAAGGGC the “PBM E-score” value was -0.141.
For ACGAGTTC, the “PBM E-score” value was -0.00258.
In the case of CACTGCCA, the “PBM E-score” value is reported as -0.176.
For GATCGTAA, the “PBM E-score” value was -0.0241.
CATTTAGG was tested, and the “PBM E-score” value was -0.174.
CACACCCG was tested, and the “PBM E-score” value was 0.3.
With GATCCAAC the “PBM E-score” value was 0.104.
With AGATCGGA the “PBM E-score” value was 0.438.
In the case of AGGCAGGA, the “PBM E-score” value is reported as -0.188.
For AACTTGGG, the “PBM E-score” value was 0.0814.
ACCCCGGA was tested, and the “PBM E-score” value was 0.232.
In the case of TAACCGCA, the “PBM E-score” value is reported as 0.154.
In the case of ACGGAACC, the “PBM E-score” value is reported as 0.328.
TCGAAAAA was tested, and the “PBM E-score” value was -0.00854.
ATGGATAA was tested, and the “PBM E-score” value was 0.024.
AGCTCGCC was tested, and the “PBM E-score” value was -0.0787.
With AGGAATCA the “PBM E-score” value was -0.00647.
In the case of AATCCGCC, the “PBM E-score” value is reported as 0.218.
CCTCGGCG was tested, and the “PBM E-score” value was 0.411.
For CAGCTTTC, the “PBM E-score” value was -0.0811.
With CATCGGGC the “PBM E-score” value was 0.181.
In the case of ACCGGATC, the “PBM E-score” value is reported as 0.353.
With ACTGCCGA the “PBM E-score” value was 0.407.
In the case of TCCCCGAA, the “PBM E-score” value is reported as 0.37.
In the case of AAGCCTAC, the “PBM E-score” value is reported as -0.253.
With CGAGAGTC the “PBM E-score” value was 0.0872.
With CCCTGTGC the “PBM E-score” value was -0.0934.
In the case of CCTAGGGC, the “PBM E-score” value is reported as -0.153.
AATACCAT was tested, and the “PBM E-score” value was -0.115.
For AGGTTCCG, the “PBM E-score” value was 0.383.
In the case of AAATCCGG, the “PBM E-score” value is reported as 0.332.
With AGTAAGCG the “PBM E-score” value was -0.0174.
In the case of ACCGGAGC, the “PBM E-score” value is reported as 0.244.
AGCGGATA was tested, and the “PBM E-score” value was 0.386.
ATGAAAAT was tested, and the “PBM E-score” value was 0.0835.
CATACAGA was tested, and the “PBM E-score” value was -0.0776.
With ATTTAAAT the “PBM E-score” value was -0.101.
For ACCCGGAT, the “PBM E-score” value was 0.374.
With TAGCGACA the “PBM E-score” value was -0.154.
TCCGGGAA was tested, and the “PBM E-score” value was 0.388.
GATGCGGC was tested, and the “PBM E-score” value was 0.0547.
For CCGGAACA, the “PBM E-score” value was 0.431.
TCGGAAGA was tested, and the “PBM E-score” value was 0.455.
For TAATCCGA, the “PBM E-score” value was 0.39.
ATCTATGA was tested, and the “PBM E-score” value was -0.0937.
In the case of GAAGTTGA, the “PBM E-score” value is reported as -0.085.
For CCGGTCCA, the “PBM E-score” value was 0.0504.
CCAACTTA was tested, and the “PBM E-score” value was -0.00182.
ACTTCCTG was tested, and the “PBM E-score” value was -0.0685.
For ACTCCGAA, the “PBM E-score” value was 0.385.
GCCGAAGA was tested, and the “PBM E-score” value was 0.362.
With ACTCGGTG the “PBM E-score” value was 0.124.
In the case of TAGGATAA, the “PBM E-score” value is reported as -0.0915.
With ACCGGATG the “PBM E-score” value was 0.385.
For ACCCGATA, the “PBM E-score” value was 0.349.
For CTGCTAGC, the “PBM E-score” value was -0.23.
With CGCCTTTC the “PBM E-score” value was -0.0815.
ATGGGCGC was tested, and the “PBM E-score” value was -0.158.
In the case of AGTCCCCA, the “PBM E-score” value is reported as -0.364.
With ATCGGGTC the “PBM E-score” value was 0.325.
AGCATCCG was tested, and the “PBM E-score” value was 0.419.
In the case of GCCAATAA, the “PBM E-score” value is reported as 0.0672.
For CGGAAACG, the “PBM E-score” value was 0.384.
For GACGTTGC, the “PBM E-score” value was -0.00479.
ACCGACCA was tested, and the “PBM E-score” value was 0.141.
GGGTTTAA was tested, and the “PBM E-score” value was 0.0372.
In the case of ACCGAGGA, the “PBM E-score” value is reported as 0.323.
In the case of CGAGATAG, the “PBM E-score” value is reported as 0.00411.
With CCGAGGCG the “PBM E-score” value was 0.398.
For AAGGATAC, the “PBM E-score” value was -0.152.
With CACGGAAG the “PBM E-score” value was 0.36.
TATACCGA was tested, and the “PBM E-score” value was 0.383.
TGATATCA was tested, and the “PBM E-score” value was -0.281.
For ACTCGGAT, the “PBM E-score” value was 0.467.
In the case of CACATCCA, the “PBM E-score” value is reported as -0.0807.
For ACGAAAAC, the “PBM E-score” value was 0.154.
ACTAGAAC was tested, and the “PBM E-score” value was 0.0472.
With GAGTACCC the “PBM E-score” value was 0.0867.
With ATTCTCGA the “PBM E-score” value was -0.194.
In the case of ACAGCCAA, the “PBM E-score” value is reported as -0.135.
For AGGAAAGC, the “PBM E-score” value was -0.0848.
For AGCCGCGG, the “PBM E-score” value was 0.315.
For AAGTTCCT, the “PBM E-score” value was -0.00611.
With ACCTCGTC the “PBM E-score” value was -0.0708.
For ACGAGCCC, the “PBM E-score” value was -0.198.
In the case of CAATAGGG, the “PBM E-score” value is reported as -0.163.
With CGTCTGCA the “PBM E-score” value was -0.122.
With AGAGCCGA the “PBM E-score” value was 0.39.
GCCCGACA was tested, and the “PBM E-score” value was 0.187.
GGTCGGGA was tested, and the “PBM E-score” value was 0.368.
CTCTTAAC was tested, and the “PBM E-score” value was -0.0542.
TCTGCAAA was tested, and the “PBM E-score” value was -0.122.
With CTTTCCCA the “PBM E-score” value was -0.053.
With ACGACCCG the “PBM E-score” value was 0.251.
AAAGTTAG was tested, and the “PBM E-score” value was -0.00674.
With CGGAAGGA the “PBM E-score” value was 0.397.
AGAGTGTA was tested, and the “PBM E-score” value was -0.094.
With CCTTCGGA the “PBM E-score” value was 0.474.
In the case of CCACTTGA, the “PBM E-score” value is reported as -0.0304.
For GGAGGTAC, the “PBM E-score” value was 0.112.
In the case of CGGAAAAG, the “PBM E-score” value is reported as 0.373.
In the case of ATAGTCGC, the “PBM E-score” value is reported as -0.076.
For CAGTTCCG, the “PBM E-score” value was 0.364.
With CGTCGGCA the “PBM E-score” value was 0.38.
AAAACCCA was tested, and the “PBM E-score” value was -0.0723.
With CCTGGCAG the “PBM E-score” value was -0.289.
With CGGTGGTA the “PBM E-score” value was 0.0785.
For ATTCGGGC, the “PBM E-score” value was 0.301.
In the case of TATGCCGA, the “PBM E-score” value is reported as 0.411.
TAACCCGA was tested, and the “PBM E-score” value was 0.385.
With CACCCGAC the “PBM E-score” value was 0.384.
With CTCGGCGA the “PBM E-score” value was 0.397.
For AAGTGCGG, the “PBM E-score” value was 0.226.
In the case of ACTTTCGA, the “PBM E-score” value is reported as -0.0194.
For AGCCGAAC, the “PBM E-score” value was 0.411.
AGAATTGA was tested, and the “PBM E-score” value was -0.194.
AGAGTTAC was tested, and the “PBM E-score” value was -0.165.
In the case of CACCCGGC, the “PBM E-score” value is reported as 0.277.
In the case of TATGAAGA, the “PBM E-score” value is reported as -0.0238.
In the case of ACTTTCGC, the “PBM E-score” value is reported as -0.239.
For AGGAACTG, the “PBM E-score” value was -0.148.
For GGGGTTTA, the “PBM E-score” value was -0.0416.
In the case of CATCTCGA, the “PBM E-score” value is reported as -0.252.
TCCGGACA was tested, and the “PBM E-score” value was 0.322.
In the case of CCACTGCA, the “PBM E-score” value is reported as -0.135.
GTATCGGA was tested, and the “PBM E-score” value was 0.39.
CTACGGAA was tested, and the “PBM E-score” value was 0.222.
For AATTCTTA, the “PBM E-score” value was -0.0318.
In the case of CTATTCAG, the “PBM E-score” value is reported as -0.288.
With CCGCTTTA the “PBM E-score” value was 0.138.
In the case of CATGTTCC, the “PBM E-score” value is reported as 0.115.
In the case of CTTCGAAC, the “PBM E-score” value is reported as -0.00115.
For CGAGACGC, the “PBM E-score” value was 0.14.
In the case of GTATCGAA, the “PBM E-score” value is reported as -0.0419.
TACCGGAA was tested, and the “PBM E-score” value was 0.394.
GCTCCGAC was tested, and the “PBM E-score” value was 0.238.
GCCTACGC was tested, and the “PBM E-score” value was -0.306.
ATCGGACG was tested, and the “PBM E-score” value was 0.289.
For CCGCTGAC, the “PBM E-score” value was 0.0389.
For GTGCCGAA, the “PBM E-score” value was 0.441.
With CATTCCGC the “PBM E-score” value was 0.175.
In the case of ACGGGCCT, the “PBM E-score” value is reported as 0.0389.
For CCGCCGAA, the “PBM E-score” value was 0.4.
With ACGCTTTG the “PBM E-score” value was 0.035.
With CGCTCGGA the “PBM E-score” value was 0.463.
For CTTCGGAC, the “PBM E-score” value was 0.386.
In the case of CGGGCCGA, the “PBM E-score” value is reported as 0.435.
For TCGAAGAA, the “PBM E-score” value was -0.122.
With CGGTGGCC the “PBM E-score” value was 0.114.
With CGGAACAA the “PBM E-score” value was 0.444.
In the case of AGGGCCCG, the “PBM E-score” value is reported as 0.205.
ACCTACGA was tested, and the “PBM E-score” value was -0.199.
For GTACGGAA, the “PBM E-score” value was 0.323.
For GAATCCGC, the “PBM E-score” value was 0.206.
For ACTTTCCC, the “PBM E-score” value was 0.121.
For GATCCTTA, the “PBM E-score” value was -0.0996.
For GCATCCTA, the “PBM E-score” value was -0.163.
In the case of CGGAAAGC, the “PBM E-score” value is reported as 0.386.
For CGCGCCTA, the “PBM E-score” value was 0.0819.
With TCCAGTAA the “PBM E-score” value was -0.176.
With GAGGAGTA the “PBM E-score” value was -0.00803.
For GCACTTAC, the “PBM E-score” value was 0.0807.
In the case of AGACCCGA, the “PBM E-score” value is reported as 0.419.
In the case of TGATTGCA, the “PBM E-score” value is reported as -0.0923.
With AAGCCGAT the “PBM E-score” value was 0.299.
In the case of ATGCCCAG, the “PBM E-score” value is reported as 0.0828.
With AGCCGGGC the “PBM E-score” value was 0.166.
In the case of ACATTGGA, the “PBM E-score” value is reported as -0.177.
For ATTTATGC, the “PBM E-score” value was -0.126.
In the case of CAGGATAG, the “PBM E-score” value is reported as -0.0723.
For GATTCGCC, the “PBM E-score” value was -0.0248.
In the case of ATGTGCAG, the “PBM E-score” value is reported as -0.166.
CATTCGGC was tested, and the “PBM E-score” value was 0.409.
In the case of AGGATCCC, the “PBM E-score” value is reported as 0.0362.
With TCCCGGGA the “PBM E-score” value was 0.409.
In the case of CTATTCCC, the “PBM E-score” value is reported as 0.0798.
TAACCGAA was tested, and the “PBM E-score” value was 0.431.
